Measurements: PubChem BioAssay
Active and inactive are the calls of the source. Unless noted, no rule for the calls is given here.

Tests used:
[1] = HepG2 liver cancer cell viability effects, profiling panel, resazurin fluorescence, 24 h, PK04 Diversity Set (AID 1172); conditions: higher = more signal
[2] = basal S. cerevisiae growth modulation, no modifier, primary screen, OD600, strain BY4716, 24 h, basal condition (AID 1173); conditions: OD600, 24 h, higher = more signal, called active from +8 up or from −8 down
[3] = MM1S myeloma cell viability, profiling panel, resazurin fluorescence, basal, 24 h, PK04 Diversity Set (AID 1174); conditions: higher = more signal, called active from +8 up or from −8 down;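 also: MM1S multiple myeloma cell line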
[4] = target: Dihydroorotate dehydrogenase (quinone), mitochondrial (Plasmodium falciparum (isolate 3D7)) (UniProt Q08210); assay: PfDHODH enzyme inhibitors, primary screen, biochemical, C-terminal His tag, absorbance 600 nm (AID 1175); conditions: DCIP absorbance 600 nm, higher = more signal, called active from +8 up or from −8 down;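 also: recombinant parasite enzyme with a five histidine tag at its C terminus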
[5] = P. aeruginosa biofilm formation inhibitors, primary screen, strain PAO1, LB-PBS medium, absorbance 600 nm (AID 1176); conditions: P. aeruginosa PAO1 growth/biofilm, A600, 12 h; higher = more signal
[6] = S. cerevisiae RM11-1a growth modifiers, primary screen, strain RM11-1a, OD600, basal, 24 h (AID 1177); conditions: OD600, 24 h, higher = more signal, called active from +8 up or from −8 down;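 also: cultures grown under basal conditions with no added stressor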
[7] = E. coli acrAB mutant growth effects, primary screen, E. coli filamentation inducers, strain DRC39, OD650, 24 h (AID 1178); conditions: higher = more signal, called active from +8 up or from −8 down;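 also: growth measured as culture turbidity by optical density at 650 nm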
[8] = E. coli acrAB mutant growth effects, primary screen, E. coli filamentation inducers, strain DRC39, OD650, 48 h (AID 1179);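 also: screen aims at cell division blockers that make cells filament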; conditions: E. coli DRC39 delta-acrAB growth, higher = more signal, called active from +8 up or from −8 down
[9] = RPMI8226 myeloma cell viability, profiling panel, resazurin fluorescence, basal, 24 h, PK04 Diversity Set (AID 1180); conditions: higher = more signal;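 also: RPMI8826 multiple myeloma cell line at 5000 cells per well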
[10] = target: E3 ubiquitin-protein ligase XIAP (Homo sapiens) (UniProt P98170); assay: XIAP binders, primary screen, biophysical, small-molecule microarray, fluorescence 635 nm (AID 1181); conditions: small-molecule microarray binding, higher = more signal;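 also: score merges 667 nm emission and signal to noise over triplicate slides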
[11] = test system: XIP peptide (Xip251-270) binding; assay: small-molecule binders of XIP peptide, primary screen, biochemical, small-molecule microarray, fluorescence 635/667 nm, 0.1 µg/mL protein (AID 1182); conditions: fluorescent protein binding, 635 nm, higher = more signal, called active from +8 up or from −8 down
[12] = test system: XIP peptide (Xip251-270); assay: small-molecule binders of XIP peptide, primary screen, biochemical, small-molecule microarray, fluorescence 635/667 nm, 0.5 µg/mL protein (AID 1183); conditions: small-molecule microarray binding, fluorescence 635 nm; higher = more signal
[13] = Plasmodium falciparum growth inhibition, primary screen, strain 3D7, DAPI fluorescence, 100 nL (AID 1184);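 also: parasites grown inside human red blood cells in medium with human serum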; conditions: P. falciparum 3D7 growth, 3 d, higher = more signal
[14] = target: Homeobox protein Hox-A13 (Mus musculus) (UniProt Q62424); assay: inhibitors of HoxA13-DNA binding, primary screen, biochemical, fluorescence polarization, labeled oligonucleotide (AID 1185); conditions: 15 min, higher = more signal, called active from +8 up or from −8 down
Homeobox protein Hox-A13 (Mus musculus), sequence (Q62424 whole entry, looked up): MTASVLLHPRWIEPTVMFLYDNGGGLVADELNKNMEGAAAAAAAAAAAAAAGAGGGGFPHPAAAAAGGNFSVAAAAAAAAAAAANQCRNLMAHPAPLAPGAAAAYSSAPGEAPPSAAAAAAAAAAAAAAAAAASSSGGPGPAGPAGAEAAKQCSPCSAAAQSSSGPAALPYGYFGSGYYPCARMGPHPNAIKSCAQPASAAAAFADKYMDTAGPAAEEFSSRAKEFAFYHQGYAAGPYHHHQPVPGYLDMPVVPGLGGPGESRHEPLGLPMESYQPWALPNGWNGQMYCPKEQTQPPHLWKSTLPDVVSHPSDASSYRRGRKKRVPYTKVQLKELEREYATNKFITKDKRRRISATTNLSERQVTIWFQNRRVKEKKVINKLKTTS

E3 ubiquitin-protein ligase XIAP (Homo sapiens), sequence (P98170 whole entry, looked up): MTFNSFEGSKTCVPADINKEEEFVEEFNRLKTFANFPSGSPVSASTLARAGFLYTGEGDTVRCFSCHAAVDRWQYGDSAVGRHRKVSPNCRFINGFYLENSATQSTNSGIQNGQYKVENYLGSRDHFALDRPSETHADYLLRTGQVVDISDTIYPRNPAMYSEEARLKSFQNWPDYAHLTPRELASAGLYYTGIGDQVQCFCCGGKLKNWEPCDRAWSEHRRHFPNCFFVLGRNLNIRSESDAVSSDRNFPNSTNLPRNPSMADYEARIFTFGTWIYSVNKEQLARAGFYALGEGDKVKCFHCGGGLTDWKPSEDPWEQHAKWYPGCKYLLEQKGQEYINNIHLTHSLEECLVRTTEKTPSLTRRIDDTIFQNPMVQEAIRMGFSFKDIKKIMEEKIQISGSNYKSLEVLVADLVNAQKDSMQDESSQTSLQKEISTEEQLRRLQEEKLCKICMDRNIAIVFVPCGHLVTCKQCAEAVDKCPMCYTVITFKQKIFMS
Dihydroorotate dehydrogenase (quinone), mitochondrial (Plasmodium falciparum (isolate 3D7)), sequence (Q08210 whole entry, looked up): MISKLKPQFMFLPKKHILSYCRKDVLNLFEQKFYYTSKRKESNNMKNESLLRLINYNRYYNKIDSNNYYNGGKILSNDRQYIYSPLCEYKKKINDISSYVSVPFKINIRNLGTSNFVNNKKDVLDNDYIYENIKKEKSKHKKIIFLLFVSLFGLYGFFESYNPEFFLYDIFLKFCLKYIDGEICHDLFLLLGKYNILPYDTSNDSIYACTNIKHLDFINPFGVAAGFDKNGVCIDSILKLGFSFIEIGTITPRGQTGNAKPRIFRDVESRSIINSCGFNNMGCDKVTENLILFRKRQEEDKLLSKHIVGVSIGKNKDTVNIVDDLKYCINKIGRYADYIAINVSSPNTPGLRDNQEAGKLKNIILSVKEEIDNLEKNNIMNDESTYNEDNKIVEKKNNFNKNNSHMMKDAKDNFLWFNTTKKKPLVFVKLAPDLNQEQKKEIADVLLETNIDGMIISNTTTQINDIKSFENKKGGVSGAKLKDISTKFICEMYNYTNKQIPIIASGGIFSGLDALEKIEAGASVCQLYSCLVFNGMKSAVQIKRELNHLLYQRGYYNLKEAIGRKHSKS

Row | Compound | z-score [1] | z-score [2] | z-score [3] | composite z-score [4] | z-score [5] | z-score [6] | z-score [7] | z-score [8] | z-score [9] | composite z-score [10] | composite z-score [11] | composite z-score [12] | z-score [13] | z-score [14]
1 | CO[C@@H]1[C@H](O)CO[C@H]1C=Cc1ccccc1 | -1.01 | -1.05 (inactive) | 0.841 (inactive) | 0.295 (inactive) | -0.859 (inactive) | -0.113 (inactive) | -0.442 (inactive) | 0.207 (inactive) | 0.941 | -0.123 | -0.553 (inactive) | 0.836 | -0.703 | -3.28 (inactive)
2 | CCOC(=O)[C@H](CC(C)C)NC(=O)CCC1CC(OC(=O)NCCc2ccc(F)cc2)CC2(CCCC(COC(=O)NCCCN3CCCC3=O)O2)O1 (stereo not given in full) | 0.653 | -0.796 (inactive) | 0.469 (inactive) | 0.0102 (inactive) | 0.909 (inactive) | -0.129 (inactive) | 0.698 (inactive) | -0.405 (inactive) | 1.32 | -0.179 | 0.173 (inactive) | 0.74 | -1.82 | -6.3 (inactive)
3 | COc1cccc([C@H]2Oc3ccc(OC)cc3C(=NO[C@@H](C)c3cc(-c4c(C)cc(C)cc4C)no3)[C@@H]2O)c1 | -0.406 | 1.18 (inactive) | 0.0117 (inactive) | -2.77 (inactive) | 0.523 (inactive) | 1.96 (inactive) | 0.243 (inactive) | -1.43 (inactive) | -0.116 | -0.336 | -0.294 (inactive) | 0.0817 | -0.24 | 0.621 (inactive)
4 | CO[C@@H]1C=CCC(=O)N[C@@H](C)C(=O)OC[C@@H](OC)[C@H](C)C=CCC(=O)OC[C@H]1C | -0.103 | -0.615 (inactive) | 0.697 (inactive) | -0.765 (inactive) | -0.507 (inactive) | -0.718 (inactive) | 0.267 (inactive) | -0.42 (inactive) | 0.103 | -0.169 | 0.551 (inactive) | 0.744 | -0.523 | -0.0745 (inactive)
5 | CC(=O)OC[C@H]1O[C@@H](ON=C(C)CCC(=O)OC[C@H]2O[C@H](C#Cc3ccccc3)C=C[C@@H]2Oc2ccc(C)cc2)[C@H](OC(C)=O)[C@@H](OC(C)=O)[C@@H]1OC(C)=O | 0.0214 | -0.053 (inactive) | 0.364 (inactive) | -0.47 (inactive) | -0.102 (inactive) | 0.0837 (inactive) | 0.297 (inactive) | -0.905 (inactive) | 0.135 | -0.269 | 0.0771 (inactive) | 0.625 | -0.713 | -3.79 (inactive)
6 | CCOC(=O)NN=C1C[C@@H](O)[C@@H](O)[C@@H]2[C@@H]3C(=O)N(c4ccc(F)cc4F)C(=O)[C@@H]3CC[C@H]12 | 0.99 | -0.468 (inactive) | 1.44 (inactive) | -2.51 (inactive) | 0.614 (inactive) | -0.738 (inactive) | 0.284 (inactive) | 0.498 (inactive) | 0.241 | -0.176 | 0.192 (inactive) | -0.119 | -1.36 | 1.14 (inactive)
7 | CCOC(=O)[C@H](Cc1ccccc1)NC(=O)CCC1CC(OC(=O)NCCc2ccc(F)cc2)CC2(CCCC(COC(=O)NCCC(C)C)O2)O1 (stereo not given in full) | 0.456 | -0.0624 (inactive) | 0.129 (inactive) | 0.0106 (inactive) | 0.0737 (inactive) | 1.05 (inactive) | 0.953 (inactive) | -0.203 (inactive) | 1.16 | -0.0543 | 0.162 (inactive) | 0.657 | -1.66 | -4.45 (inactive)
8 | COC(=O)[C@H](C)NC(=O)CCC1CC(OC(=O)NCc2cccc3ccccc23)CC2(CCCC(COC(=O)NCCOc3ccccc3)O2)O1 (stereo not given in full) | 0.311 | -0.689 (inactive) | 0.875 (inactive) | -0.989 (inactive) | -0.458 (inactive) | 0.149 (inactive) | 0.008 (inactive) | -0.693 (inactive) | 0.564 | -0.275 | 2.12 (inactive) | 0.345 | -0.372 | -6.3 (inactive)
9 | CO[C@H]1COC(=O)[C@H](C)COC(=O)[C@@H](OCc2ccccc2)C=C[C@@H]1C | 0.176 | -2.14 (inactive) | -0.114 (inactive) | 0.175 (inactive) | -0.355 (inactive) | -0.077 (inactive) | 1.02 (inactive) | 0.636 (inactive) | -0.476 | -0.138 | 0.277 (inactive) | -0.348 | 1.25 | -0.571 (inactive)
10 | C[C@H]1CC[C@H]2C(=O)OC(COc3ccc(C(C)(C)C)cc3)CN2[C@@H]1c1ccc(Br)cc1 (stereo not given in full) | 0.272 | -4.88 (inactive) | 0.283 (inactive) | -0.673 (inactive) | 1.18 (inactive) | -0.249 (inactive) | 1.22 (inactive) | 0.662 (inactive) | -0.317 | -0.173 | 0.0819 (inactive) | 0.3 | 1.52 | -3.32 (inactive)
11 | OC[C@H]1O[C@H](C#Cc2ccccc2)C=C[C@@H]1O | -0.0313 | -2.6 (inactive) | -0.323 (inactive) | -0.249 (inactive) | 0.298 (inactive) | -0.353 (inactive) | 0.953 (inactive) | 0.626 (inactive) | 0.226 | -0.184 | 0.0849 (inactive) | -0.105 | 0.223 | -2.53 (inactive)
12 | CC(C)=CCCC(C)=CCON=C1C[C@@H](O)[C@@H](O)[C@@H]2[C@@H]3C(=O)N(Cc4ccc5c(c4)OCO5)C(=O)[C@@H]3CC[C@H]12 | 0.659 | 0.522 (inactive) | -0.503 (inactive) | -0.108 (inactive) | 0.437 (inactive) | 1.01 (inactive) | 0.454 (inactive) | 0.0551 (inactive) | -0.402 | -0.144 | 0.165 (inactive) | 0.17 | -0.348 | -4.72 (inactive)
13 | CC(C)[C@H](NC(=O)OC(C)(C)C)[C@@H](O)CC(=O)C(C)(C)C | 0.365 | 0.289 (inactive) | -0.809 (inactive) | 0.525 (inactive) | 0.593 (inactive) | 0.942 (inactive) | 0.599 (inactive) | 0.311 (inactive) | -0.816 | -0.111 | -0.232 (inactive) | -0.19 | 0.227 | -0.092 (inactive)
14 | CO[C@H]1COC(=O)[C@H](C)COC(=O)[C@H](C)NC(=O)CC=C[C@H]1C | 0.377 | -1.32 (inactive) | 1.13 (inactive) | 0.0315 (inactive) | -0.826 (inactive) | -0.419 (inactive) | 0.91 (inactive) | -0.193 (inactive) | 1.03 | -0.0525 | 0.126 (inactive) | 0.506 | 0.0087 | -0.299 (inactive)
15 | COc1ccc(COC(=O)NN=C2C[C@@H](O)[C@@H](O)[C@@H]3[C@@H]4C(=O)N(c5cccc(Oc6ccccc6)c5)C(=O)[C@@H]4CC[C@H]23)cc1 | 0.609 | -1.08 (inactive) | -0.341 (inactive) | -2.56 (inactive) | -0.872 (inactive) | -1.02 (inactive) | 0.829 (inactive) | 0.751 (inactive) | 0.487 | 0.274 | -0.538 (inactive) | -0.255 | -1.34 | -3.81 (inactive)
16 | C[C@@H]1CC[C@H]2C(=O)O[C@@H](CN=[N+]=[N-])CN2[C@H]1c1ccc(Br)cc1 | -0.607 | -3.55 (inactive) | -0.74 (inactive) | 5.24 (inactive) | -0.446 (inactive) | 4.32 (inactive) | 0.31 (inactive) | -1.66 (inactive) | -4.06 | -0.0421 | 0.223 (inactive) | 0.688 | -1.72 | -0.917 (inactive)
17 | CC(CCN1CCCCc2nc(C)c(C)cc21)=NOC[C@@H](O)[C@H]1O[C@@H]2OC(C)(C)O[C@@H]2[C@H]1O | -0.825 | -0.546 (inactive) | -1.03 (inactive) | -0.183 (inactive) | 0.335 (inactive) | -0.382 (inactive) | 0.78 (inactive) | -0.887 (inactive) | -0.216 | -0.0323 | -0.398 (inactive) | 0.698 | 0.027 | -1.75 (inactive)
18 | CCOC(=O)[C@H](CC(C)C)NC(=O)CCC1CC(OC(=O)NCc2ccc3c(c2)OCO3)CC2(CCCC(COC(=O)NCCc3ccc(Cl)cc3)O2)O1 (stereo not given in full) | 0.538 | -0.723 (inactive) | 0.984 (inactive) | -0.704 (inactive) | -0.151 (inactive) | -0.166 (inactive) | 0.337 (inactive) | -0.294 (inactive) | 1.13 | -0.157 | -0.0891 (inactive) | 0.137 | -1.66 | -6.16 (inactive)
19 | COC(=O)CC=C[C@@H](C)[C@@H](C=NOC(C)CN1CCCc2nc(C)c(C)cc21)NS(=O)(=O)c1ccc(C)cc1 (stereo not given in full) | -0.566 | 0.21 (inactive) | -0.47 (inactive) | 0.899 (inactive) | 0.253 (inactive) | 0.253 (inactive) | 0.157 (inactive) | -0.0007 (inactive) | -1.32 | 0.222 | 0.364 (inactive) | 0.624 | 0.135 | -7.74 (inactive)
20 | CC(C)CON=C1C[C@@H](O)[C@@H](O)[C@@H]2[C@@H]3C(=O)N([C@@H](C)c4ccccc4)C(=O)[C@@H]3CC[C@@H]12 | -0.161 | 0.221 (inactive) | -0.827 (inactive) | 0.291 (inactive) | 1.6 (inactive) | -0.251 (inactive) | -0.286 (inactive) | -0.112 (inactive) | -0.534 | 0.209 | 0.0068 (inactive) | -0.344 | -0.274 | -2.35 (inactive)
